VACV mCherry inh = qHTS for Stage-Specific Inhibitors of Vaccinia Orthopoxvirus: mCherry Reporter Primary qHTS. Vaccinia virus mCherry reporter infection, fluorescence. Potency, µM (highest dose often 36.5 µM), inactives show top-dose activity change, negative = inhibition, usual class: inhibitors. 310,000 tested, 0.63% active; calls by dose curve; tested in A549 cells; also: potency is read from the fitted curve at half-maximal effect; % is scaled to controls: 0 for no effect and ±100 for the full control effect; nearly all actives have a fitted effect of over 35% in size
Cycloheximide cs = Cycloheximide Counterscreen for Small Molecule Inhibitors of Shiga Toxin. cell reporter, cycloheximide protein synthesis inhibition counterscreen. max response, %. 300,000 tested, 12% active. AID 2314, 2010; in the data active = max response mostly above about 13%, no sharp cut-off; inactive = mostly below about 14%; also: read at 38.3 µM for the half of the compounds with a filed dose; 0% is about no effect
Vaccinia Venus = qHTS for Stage-Specific Inhibitors of Vaccinia Orthopoxvirus: Venus Reporter Primary qHTS; 330,000 tested, 0.46% active; Potency, µM (top dose mostly 36.5 µM), for the others: at the highest dose activity change, negative = inhibition, hits mostly inhibitors; Vaccinia virus Venus reporter expression, fluorescence; calls by dose curve; tested in A549 cells; also: potency is read from the fitted curve at half-maximal effect; % is scaled to controls: 0 for no effect and ±100 for the full control effect; nearly all actives have a fitted effect of over 30% in size
LASV entry inh = qHTS for Inhibitors of binding or entry into cells for Lassa Virus. AID 540256, 2011. 300,000 tested, 1.2% active. Potency, µM (titrated, usually from 37.9 µM), for the others: at the top dose activity change, negative = inhibition, most hits filed as inhibitors. Lassa virus pseudotype entry inhibition, cell reporter; calls by dose curve; tested in HEK293 cells; also: potency is read from the fitted curve at half-maximal effect; % is scaled to controls: 0 for no effect and ±100 for the full control effect; nearly all actives have a fitted effect of over 50% in size
Shiga toxin inh = A qHTS for Small Molecule Inhibitors of Shiga Toxin; Vero cells, Shiga toxin protein synthesis inhibition reporter; inhibition, % at 38.7 µM; 290,000 tested, 9.2% active; in the data active = inhibition mostly above about 28%, no sharp cut-off; inactive = mostly below about 43%; also: 0% is about no effect
MARV entry inh = qHTS for inhibitors of binding or entry into cells for Marburg Virus | Marburg virus pseudotyped entry inhibition, cell reporter | Potency, µM (series often up to 37.8 µM), inactives show at the top dose activity change, negative = inhibition, usual class: inhibitors | 300,000 tested, 1.8% active | AID 540276, 2011; calls by dose curve; tested in HEK293 cells; also: potency is read from the fitted curve at half-maximal effect; % is scaled to controls: 0 for no effect and ±100 for the full control effect
Starred values were filed as active, the others as inactive; i = inactive; ? = inconclusive; . = no result shown; [ ] = another dose, or the depositor's remark. Shown is part of a subset that was picked to be rich in hits.

SMILES | VACV mCherry inh | Cycloheximide cs | Vaccinia Venus | LASV entry inh | Shiga toxin inh | MARV entry inh
CCC(=O)NCCc1nc2cc(NC(=O)c3cccs3)ccc2n1C | -11% | 17* | -3% | . | 48* | ?
CCCc1ccc(-c2cc(N)n[nH]2)cc1 | . | 30* | . | 3% | 27 | -14%
COc1ccc(C)c2sc(NC(=O)C3CC3)nc12 | 14% | 8 | -5% | . | 7 | .
CCOc1ccc(NC(C(=O)Nc2cccc(C(C)=O)c2)c2ccccc2)cc1 (stereo not drawn) | i | 0 | 0% | -12% | -3 | ?
COc1ccc(C2CC(=O)c3cc(OC)ccc3O2)cc1 (stereo not drawn) | ? | . | -6% | 0%[46.1 µM] | . | 21%[46.1 µM]
CSc1cccc(NC(=O)c2[nH]c(C)c(C(C)=O)c2C)c1 | i | 44* | -19% | ? | 93* | ?
Cc1ccc(Nc2c(-c3ccc(N4CCOCC4)cc3)nc3cnccn23)cc1 | ? | 7.8* | -18% | ? | 44 | 2%[46.1 µM]
CCOC(=O)c1sc(=NC(=O)c2cccc(C)c2)n(C)c1C | -2% | 24* | -7% | ? | 123* | 7%[46.1 µM]
CCOC(=O)c1ccc(NC(=S)Nc2ccc(Cl)cn2)cc1 | . | -1 | . | . | -4 | .
CCOc1ccc(C(=O)NCC(=O)OCC(=O)N2CCCC2)cc1 | . | 1 | . | . | -10 | .
O=C(CCCSc1nnc(Nc2ccccc2F)s1)N1CCOCC1 | i | 39* | -16% | 24%[46.1 µM] | 59* | ?
CCc1ccc(NC(=O)CSc2ccc(-c3cccs3)nn2)cc1 | -18% | . | -22% | -7%[46.1 µM] | . | .
Cc1ccc(N2CCN(C(=O)c3cc(COc4c(C)cccc4C)on3)CC2)c(C)c1 | i | 8 | -13% | 0% | -30 | -8%
Cc1cccc2sc(N(Cc3cccnc3)C(=O)c3ccco3)nc12 | -1% | . | -8% | -1%[46.1 µM] | . | .
Cc1cccc(OCCNc2cc(N3CCN(CCO)CC3)ccc2[N+](=O)[O-])c1 | 10µM* | -1 | ? | 15% | -2 | ?
Cc1ccc(C(=O)COC(=O)c2cc(Cl)nc3ccccc23)cc1C | . | 7 | . | 18% | -5 | -4%
O=[N+]([O-])c1ccc(/C=C2\C=Cc3ccccc32)cc1 | 9% | . | -9% | . | . | .
CCCc1cc2c(=O)c(-c3ccc4c(c3)OCCO4)c(C)oc2cc1OS(C)(=O)=O | ? | 3 | ? | -21% | 24 | -27%
CC(Nc1ccc(Br)cc1)C(=O)Nc1cccc(S(=O)(=O)N2CCOCC2)c1 (stereo not drawn) | -16% | . | -9% | -1% | . | -12%[46.1 µM]
O=C(NNC1=C(C(=O)C(F)(F)F)CCC1)c1ccc(Cl)cc1 | i | 18* | -12% | 6% | 86* | ?
COc1ccccc1-c1nnc(NC(=O)OCC(C)C)s1 | . | -2 | -28% | -21% | -9 | 2%
CCOc1ccc(CCNC(=O)COC(=O)c2cc(S(=O)(=O)N3CCOCC3)ccc2F)cc1OCC | i | -1 | 1% | -11% | -9 | 3%[46.1 µM]
CCOc1ccccc1NC1=C(Cl)C(=O)N(c2ccc(OC)cc2)C1=O | -18% | 0 | -18% | 1% | 13 | 2%
COC(=O)Cc1ccc(NC(=O)c2ccccc2Br)cc1 | -2% | 15* | 5% | -10% | 50 | ?
Cc1cc(OCC(=O)NCc2ccccn2)c2c(C)c(C)c(=O)oc2c1 | -6% | 1 | -12% | -2%[46.1 µM] | -5 | -4%[46.1 µM]
SMILES | VACV mCherry inh | Cycloheximide cs | Vaccinia Venus | LASV entry inh | Shiga toxin inh | MARV entry inh
Cc1ccc2nc(-c3ccccc3)c(-c3ccccc3)nc2c1 | . | 11 | . | . | 9 | .
CC(=O)N1CCN(c2ccc(NC(=O)c3ccc(Br)o3)cc2Cl)CC1 | . | 28* | . | . | 27 | .
O=C(Nc1nc2ccccc2[nH]1)c1ccc([N+](=O)[O-])cc1 | -14% | 28* | -11% | -23% | 92* | -27%[46.1 µM]
COc1ccc(SCCN2CCN(C)CCC2=O)cc1 | -6% | 7 | -6% | . | 44 | .
Cc1nc(-c2ccc(-c3ccon3)s2)no1 | i | 21* | -10% | 10% | 53* | 10%
CN(Cc1ccsc1)C(=O)CCc1nnc(CCCc2ccccc2)o1 | . | 47* | . | . | 124* | .
COc1ccc(/C=C/C(=O)Nc2ccccc2C)cc1S(=O)(=O)N1CCOCC1 | . | 62* | . | . | 66* | -4%
O=C(NCCc1ccc(F)cc1)N1CCOCC1 | . | 18* | . | 18% | 23 | 3%
COc1ccc2c(c1)CCc1cnc(-n3ncc(C(=O)NCCCc4ccncc4)c3C)nc1-2 | ? | . | -23% | . | . | .
Cc1cc(C)cc(C(=O)Nc2ccc(NC(=O)c3cccs3)cc2)c1 | 10µM* | -1 | ? | -19% | 10 | ?
COc1ccc(NC(=O)CSc2ccccn2)cc1OC | -4% | 19 | 0% | 1% | 29 | -4%
CC(C)N(CC(=O)Nc1ccc(Cl)cc1C(F)(F)F)C(=O)CCl | ? | 21* | -24% | ? | 21 | 10µM*
O=C1CC(c2ccc(F)cc2)CC2=C1C(c1ccc([N+](=O)[O-])o1)Nc1ccccc1N2 (stereo not drawn) | ? | 12* | -8% | ? | 18 | 10µM*
CCOC(=O)C1(Cc2ccccc2)CCCN(Cc2cnn(CC)c2)C1 (stereo not drawn) | . | 1 | . | . | -6 | .
Nc1ccc2nc(-c3ccc(N)c(Cl)c3)[nH]c2c1 | -19%[1.46 µM] | 25* | -20% | ? | 77* | ?
CC(NC(=O)c1ccccc1Cl)C1COc2ccccc2O1 (stereo not drawn) | 48% | 31* | 65% | 16% | 51* | -14%[46.1 µM]
CCOC(=O)CSc1nc(C)c2ccc(C)cc2n1 | ? | 12* | -21% | 1% | 44 | 5%
CCOC(=O)c1c(-c2ccccc2)c[nH]c1C | -1% | . | 0% | -11%[46.1 µM] | . | -27%[46.1 µM]
CCS(=O)(=O)n1nc(-c2ccc(OC)cc2)nc1N | i | 23* | 1% | 8% | 23 | 16%[46.1 µM]
Cn1nccc1C(=O)NC1CCCc2c1cnn2-c1ccc(C(C)(C)C)cc1 (stereo not drawn) | -5% | 11 | -26% | ? | 10 | ?
COc1cc(/C(C)=N/Nc2ccc(C(=O)O)cc2)cc(OC)c1OC | i | 70* | 1% | ? | 171* | ?
Cc1ccc(Nc2nc(-c3ccncc3)cs2)cc1 | -23% | 47* | -23% | -11% | 119* | ?
CC(=O)Nc1ccc(C(=O)OCc2ccc(Br)cc2)cc1 | -19% | 8 | -10% | ? | 33 | 9%
Fc1cccc(NC(=S)Nc2cccnc2)c1 | 8% | 6 | 6% | 0% | -4 | -6%[46.1 µM]
CCN(Cc1ccccc1)C(=O)CCc1nnc(CCCc2ccccc2)o1 | -11% | 22* | -13% | ? | 57* | ?
COc1ccc2c(c1)-c1nc(NC(=O)c3cc(OC)c(OC)c(OC)c3)sc1CC2 | -25% | . | -18% | ? | . | ?
COc1ccc(NC(=O)CSc2ccccc2)cn1 | -28% | 27* | 4% | ? | 49* | ?
CCOC(=O)C1(Cc2ccccc2C)CCCN(C(=O)CCc2cccnc2)C1 (stereo not drawn) | . | 32* | . | 10% | 33* | -11%
Cc1ccc(-c2c(C(=O)N3CCN(c4cccc(C)c4)C(C)C3)oc(=O)c3ccccc23)cc1 (stereo not drawn) | -15% | . | -14% | ? | . | ?
